# Assay outcomes as filed in PubChem.
# Pf Dd2 inh = Plasmodium falciparum Dd2 growth inhibition; P. falciparum Dd2 growth, SYBR Green, 72 h; Potency, µM (titrated, usually from 28.9 µM), most hits filed as inhibitors; 4.3% of 120,000 active; active means well fitted inhibition curve with a large enough effect; further: nearly all actives have a fitted effect of over 65% in size
#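 Infected erythrocytes (Dd2, 0.3% parasitemia, 2.5% hematocrit final) are added to compound in RPMI-1640/Albumax II medium, grown 72 h at 37C in low oxygen, then lysed with saponin/Triton-X containing SYBR Green and read by fluorescence.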
# A number is an active result; - = inactive; ! = a repeat was not active; [ ] = dose if it differs, or a comment. This excerpt belongs to a sample that is enriched for hits.
SMILES,Pf Dd2 inh
CCN1C(=O)c2ccccc2Sc2ccc(NC(=O)c3cccc(C)c3)cc21,-
CCC(=O)Oc1c(Sc2ccc(Cl)cc2)c(C)nn1-c1ccccc1,-
COc1ccc(C(=O)N2CCC3(CN[S+](=O)([O-])c4cccnc4O3)C2)cc1 (configuration not stated),-
O=C(NC1CCN(c2cc(-c3ccc(F)cc3)[nH]n2)C1)c1ccc2[nH]ccc2c1 (configuration not stated),5µM
O=C(Cn1ncc2c3ccccc3n(Cc3cccc(Cl)c3)c2c1=O)N1CCCCCC1,8.9µM
COc1cccc(C2C(C(=O)OC(C)C)=C(C)N=C3SC=C(CC(=O)N4CCCC4)N32)c1OC (configuration not stated),-
CCN1c2cc(C(=O)N3CCOCC3)ccc2C(=O)N2CCCCCC21 (configuration not stated),-
Cc1ccccc1-c1nc(-c2c(C)noc2C)cc2cc(CN(C)C)oc12,-
O=C(C[C@H]1NC(=O)c2ccccc2NC1=O)Nc1ccc(N2CCOCC2)cc1,-
CN1CC2(CCCN(Cc3ccccc3OCC(=O)O)C2)OC1=O (configuration not stated),-
COc1cccc(CN2CCc3nn(Cc4ccccc4)c(=O)n3CC2)n1,-
O=C1CCN(Cc2cccc(F)c2)CCCC(C(=O)NCc2ccncc2)CCN1 (configuration not stated),-
Cn1nnnc1C1CCCN(C(=O)c2ccccc2F)C1 (configuration not stated),-
CC(C)NC[C@H]1O[C@H](Cc2cc(CN(C)Cc3ccccc3)on2)CC[C@@H]1O,11µM
O=C(CC1N=C2c3ccccc3N=C(SCC(=O)Nc3cccc(C(F)(F)F)c3)N2C1=O)NCc1cccs1 (configuration not stated),13µM
O=C(Cn1c(=O)oc2ccccc21)N1CCC(c2noc(-c3ccncc3)n2)C1 (configuration not stated),-[5.79 µM]
CC(C)(C)C(=O)N1CCn2c(nnc2-c2ccccc2)C1,-
FC(F)(F)c1ccc(N2C3CCC2CN(Cc2ccc(-c4ccccc4)cc2)C3)cc1,-
CCn1c(NCc2ccc(OC)c(OC)c2)nc2ccccc21,-
COC[C@H]1C[C@@H](NS(=O)(=O)c2cccc(F)c2)[C@H](O)[C@@H]1O,-
CCOc1ccc(N(CC)C(=O)c2nn(-c3ccc(OC)cc3)c(=O)c3c2c2ccccc2n3C)cc1,4µM
CCCCNC(=O)CSC1=Nc2ccccc2C2=NC(CCC(=O)NCc3ccccc3OC)C(=O)N12 (configuration not stated),-
COC[C@@H]1CN(Cc2c(F)cccc2F)C[C@H]1C(=O)NC1CC1,-
O=C(CSC1=Nc2ccccc2C2=NC(CCC(=O)NC3CCCCC3)C(=O)N12)Nc1cccc(C(F)(F)F)c1 (configuration not stated),10µM
Cc1cccc(-c2ocnc2C(=O)N2CCC3(CCC(=O)N(CC4CC4)CC3)CC2)c1,-
SMILES,Pf Dd2 inh
Cc1nc(N2CCN(C(=O)c3ccc4c(c3)OCO4)CC2)cc(C(F)(F)F)n1,-
CC(=O)NC[C@@H]1C=C(C)[C@H](Cc2nc3ccccc3[nH]2)C[C@H]1C(C)C,-
O=C(c1ccccc1OCC1CCCN(Cc2ccncc2F)C1)N1CCOCC1 (configuration not stated),-
COC(=O)c1ccccc1NC(=O)N1CCc2c(sc3c2CCCC3)C1c1ccc(F)cc1 (configuration not stated),-
CN(C)C(=O)N1CCC(C(=O)N2CCOC(Cc3cccc4ccccc34)C2)CC1 (configuration not stated),-
CCCOc1ccc(C2c3c(oc4ccccc4c3=O)C(=O)N2c2ccc(C)cn2)cc1OCC (configuration not stated),-
COCCNC(=O)[C@@H]1C[C@@H](O)CN1C1CCN(C(=O)CCn2nc(C)cc2C)CC1,-
COc1cccc(-c2cc(C3CCN(C(=O)c4cc(C)ccc4C)CC3)[nH]n2)c1,-
Cc1ccccc1CNC(=O)c1ccc(CSc2nc3cccnc3n2Cc2ccccc2)cc1,-
COc1ccc(-c2cc(N3CCC(NC(=O)c4cccc(OC(F)(F)F)c4)C3)n[nH]2)cc1 (configuration not stated),-
COCCc1nn2c(=O)cc(COC(=O)c3ccc(C(C)(C)C)cc3)nc2s1,14.1µM
Cc1nc(N)nc(N2CCOC(Cc3noc(-c4ccccn4)n3)C2)c1C (configuration not stated),-
O=C(Cn1ccn2nc(-c3ccccc3)c(CO)c2c1=O)NC1CCCC1,-
CC(C)c1ccc(-n2cc(CN3CCCC(O)(CN(C)C)C3)cn2)cc1 (configuration not stated),6.3µM
COCC(=O)NC[C@H]1O[C@H](Cc2cc(-c3ccc(OC)cc3)on2)CC[C@@H]1O,-
COCCNS(=O)(=O)c1cc(C(=O)O)cc(-c2ccncc2)c1,-
Cc1nn(C)c(C)c1S(=O)(=O)N1CCC2(CC1)c1[nH]c3ccccc3c1CCN2C,-
CCOc1ccccc1CN1CCCCCCNC(=O)CC1c1ccccc1 (configuration not stated),11µM
CC(C)CCN1CCCC2(CNc3ccccc3[S+](=O)([O-])N2)C1 (configuration not stated),13µM
COc1ccc(-c2cc(N3CCC(NC(=O)c4ccc(Cl)cc4)C3)n[nH]2)cc1 (configuration not stated),-
CN1CCCCCC(O)c2cc(C(=O)NCCCc3ccccc3)ccc21 (configuration not stated),-
O=C(Cc1ccc(F)cc1)N1CCC(c2nc3c(nnn3Cc3ccc(Cl)cc3)c(=O)[nH]2)CC1,14µM
